# Reference: the supplement of paper PMC12636033
# ± gives the standard deviation of the averaged measurements. The full ranking holds about 33,000 sequences; the median of “E-score (rank enrichment, -0.5 to 0.5)” is about -0.0028, and the highest 2% start at about 0.23. The sample holds the highest values, similar sequences and a random draw of the others, so the mix is not that of the screen.
# Tested on: 2Sb-muMax20 (muMax20 with two 1,3-bis(methyl)benzene Cys staples, A13C/A17C and Q88C/A92C, C-terminal Lys)
# Test: PBM 8-mer E-score (E-score (rank enrichment, -0.5 to 0.5)); higher = stronger preferential binding
# Experimental: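 Protein binding microarray (universal PBM chip covering all 10-mers in fixed probe flanks) with chemically synthesized human Max(13-93) bHLH-LZ analogs (not full-length Max) bearing noncanonical residues (hArg, Tha, Aib, Nle at 65) and aromatic Cys staples. Read-out per 8-mer (and its reverse complement): E-score (rank-based enrichment, -0.5 to 0.5) and Z-score of median probe intensity.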
row,Sequence,PBM 8-mer E-score
1,ACGCCCCC,-0.18 ± 0.1
2,AACCGATC,-0.0993 ± 0.0093
3,AATGTGGG,0.248 ± 0.054
4,CGTTGCTA,0.237 ± 0.019
5,ACACGAGT,0.248 ± 0.044
6,ATGGGGCA,0.247 ± 0.015
7,ACTTCTCT,-0.115 ± 0.094
8,AGGCCCGG,-0.321 ± 0.063
9,CTAATGTC,-0.0718 ± 0.018
10,CAACAGAC,0.0401 ± 0.00088
11,CACGTGTA,0.3871 ± 0.0038
12,AACAGTTC,0.0164 ± 0.036
13,ACCGCCCC,0.171 ± 0.074
14,CCACGTGG,0.46 ± 0.0066
15,TAGTAGAA,-0.0551 ± 0.015
16,TCTTTCAA,0.0646 ± 0.0097
17,AATCTTCC,0.0406 ± 0.055
18,GGAACACC,-0.18 ± 0.026
19,GGCCAAAC,-0.0918 ± 0.032
20,ATGCGAGA,-0.0394 ± 0.1
21,AAGAGGGC,0.0019 ± 0.0019
22,CCACGCGA,0.0259 ± 0.0059
23,GCGACGCC,-0.126 ± 0.025
24,AGGTGCGG,0.0251 ± 0.022
25,TGCCCCAA,0.304 ± 0.012

row,Sequence,PBM 8-mer E-score
1,CCACCCAA,0.128 ± 0.049
2,ACTATAGC,-0.0113 ± 0.072
3,GGCACACA,-0.16 ± 0.044
4,TCCCCTCA,0.247 ± 0.0079
5,CACTGCGG,-0.115 ± 0.052
6,CGCCCTCC,0.0189 ± 0.097
7,ACAGCAAC,-0.0541 ± 0.075
8,AAGTATAA,0.196 ± 0.052
9,CACACCTG,-0.176 ± 0.087
10,ACACTACG,0.0974 ± 0.045
11,CATCGTTC,-0.12 ± 0.012
12,ATATGGGG,0.255 ± 0.0087
13,CTAAATTA,0.0224 ± 0.0043
14,ACCTATCG,0.13 ± 0.048
15,ATCAGCCA,-0.0692 ± 0.065
16,TACATCGA,0.106 ± 0.022
17,AAAAAACC,0.143 ± 0.026
18,AAAAGCTA,0.236 ± 0.025
19,AAAAACGA,0.256 ± 0.03
20,GAGGATGA,0.0986 ± 0.081
21,ATGAGGGA,0.191 ± 0.062
22,ATTGGTTC,0.0837 ± 0.026
23,CCCACGCC,-0.189 ± 0.095
24,CCACGTAG,-0.0491 ± 0.031
25,AATTAGCC,-0.107 ± 0.095

row,Sequence,PBM 8-mer E-score
1,GCCGCCCA,-0.145 ± 0.07
2,ATATATAC,0.289 ± 0.038
3,TACAAACA,-0.0196 ± 0.043
4,TCACGAGA,-0.0563 ± 0.015
5,GATGGCAC,0.03519 ± 8.5e-05
6,AGTTCGTA,-0.119 ± 0.064
7,CGATATAC,0.156 ± 0.025
8,CGTTCTAA,0.032 ± 0.071
9,CCTCATTC,0.0874 ± 0.052
10,AAGGGTTG,0.0938 ± 0.044
11,CTGGTGGA,-0.184 ± 0.0071
12,CGAACAAA,0.261 ± 0.021
13,GCCCACAC,0.0967 ± 0.059
14,ATGGATTA,-0.131 ± 0.0052
15,AGGGTGGC,0.0374 ± 0.1
16,ACATACAC,0.127 ± 0.016
17,AAACGAAT,0.0979 ± 0.067
18,AATTAGCT,0.164 ± 0.022
19,CTGGGGGC,-0.289 ± 0.044
20,ATTGTATA,0.273 ± 0.017
21,ATTAACTC,0.136 ± 0.005
22,ATGGCGCA,0.239 ± 0.057
23,AGGCGGGG,0.259 ± 0.092
24,CACTATTA,0.133 ± 0.036
25,AACACAAA,0.25 ± 0.03

row,Sequence,PBM 8-mer E-score
1,GACGTGCC,-0.174 ± 0.023
2,CCTTACAA,-0.0496 ± 0.00098
3,AAAGATAA,0.124 ± 0.033
4,ACGAAGGC,-0.148 ± 0.011
5,ACCCCAAC,0.217 ± 0.019
6,TGACCCCA,0.111 ± 0.032
7,AGCCTAGA,-0.0899 ± 0.028
8,GATATATA,0.152 ± 0.015
9,GTAGGGTA,0.266 ± 0.013
10,ACAATACA,0.0315 ± 0.045
11,CCCCTTGA,0.27 ± 0.0079
12,CACGTATA,0.0602 ± 0.053
13,ATTTAGCG,0.0611 ± 0.079
14,GTTAATGA,0.148 ± 0.06
15,ACGCTTAC,-0.00865 ± 0.0059
16,CACTTGAC,-0.0462 ± 0.076
17,CTCAAGTC,0.0478 ± 0.02
18,GTTAACTA,0.207 ± 0.1
19,AAAACGTT,0.189 ± 0.024
20,AATTAATG,0.239 ± 0.033
21,CTGGGGCA,-0.128 ± 0.0081
22,GTATTATA,0.238 ± 0.024
23,AGTTGTAG,0.0711 ± 0.018
24,TCACACCA,0.0297 ± 0.027
25,CACACTTA,0.15 ± 0.045

row,Sequence,PBM 8-mer E-score
1,ACCCCAAA,0.2008 ± 0.0017
2,ATATTCAT,0.238 ± 0.022
3,CTTAACTC,0.0502 ± 0.01
4,TGAATTAA,0.255 ± 0.0052
5,CATGCAAG,0.0851 ± 0.0044
6,AAGACGTC,0.0152 ± 0.028
7,GCACGTCC,-0.139 ± 0.095
8,GTCCCCAC,0.0697 ± 0.074
9,CTGTAATA,0.0526 ± 0.019
10,GGATCTAC,-0.141 ± 0.02
11,GACTGCCA,-0.0667 ± 0.023
12,AGAAGTAA,0.141 ± 0.011
13,ATTCTGCG,-0.00613 ± 0.071
14,ATAACCTG,0.113 ± 0.024
15,CCCCCAAA,-0.215 ± 0.027
16,ACTCTGCT,-0.214 ± 0.017
17,CTATGCCA,0.0722 ± 0.02
18,AATACGTG,0.0524 ± 0.012
19,AATAGCAG,-0.0835 ± 0.028
20,TCAATTGA,0.1 ± 0.058
21,AATATGAA,0.271 ± 0.004
22,ACCCCTAT,0.252 ± 0.081
23,CCTCCACC,0.0772 ± 0.089
24,GGCTCGGA,-0.242 ± 0.019
25,CGTCGCGC,-0.0442 ± 0.0083

row,Sequence,PBM 8-mer E-score
1,CGTTTCTC,-0.0396 ± 0.11
2,AATCCCCG,0.0673 ± 0.076
3,CGACGTGA,0.0209 ± 0.0095
4,CTATTTCA,0.135 ± 0.01
5,ATGGGAAA,0.00532 ± 0.065
6,CCCATAAG,0.277 ± 0.06
7,GCATACAA,0.119 ± 0.0048
8,AAGGCAAT,0.0342 ± 0.0041
9,AGTTAATC,0.0432 ± 0.046
10,AAGGCCCG,-0.159 ± 0.055
11,GGTTCGCA,-0.146 ± 0.0032
12,GACCCATA,0.23906 ± 6.4e-05
13,TTCCCAAA,0.0153 ± 0.013
14,GCCCTTGA,-0.0328 ± 0.041
15,TTACTAAA,0.035 ± 0.037
16,ACAAATGT,0.148 ± 0.026
17,ACAGATTC,0.111 ± 0.028
18,AGAAATGG,0.251 ± 0.033
19,ATCCCCTC,0.2637 ± 0.0019
20,AATAAATG,0.226 ± 0.0099
21,AACAATAA,0.133 ± 0.017
22,ATATATAT,0.00253 ± 0.052
23,CTATAAGA,0.0167 ± 0.02
24,CCAAAACG,-0.0328 ± 0.043
25,CCCGAGAG,-0.255 ± 0.041

row,Sequence,PBM 8-mer E-score
1,CGGTCACG,-0.188 ± 0.076
2,AGGGGTGA,0.16 ± 0.05
3,AATAATAG,0.146 ± 0.0061
4,GTGCGCAC,0.157 ± 0.1
5,ATATCATA,0.239 ± 0.055
6,AGACAATA,0.242 ± 0.082
7,ATATGAAC,0.111 ± 0.0082
8,ACTGCGCC,-0.18 ± 0.0093
9,AATCCCAT,0.185 ± 0.057
10,AAAATCTA,0.00391 ± 0.078
11,CGTATAAG,0.0878 ± 0.037
12,TATAGATA,0.213 ± 0.042
13,ATCCCCAC,0.301 ± 0.04
14,ATAATTTA,0.235 ± 0.015
15,AGGGGGAG,-0.0302 ± 0.048
16,CCTGTTAG,-0.0682 ± 0.013
17,TCCCAACA,0.0292 ± 0.05
18,CCGCCCCC,-0.265 ± 0.034
19,ATTGCTAG,0.141 ± 0.019
20,ACACACAA,0.0979 ± 0.013
21,GGGGATCA,0.0797 ± 0.027
22,AGATGTAT,0.181 ± 0.031
